# Results: PubChem BioAssay (Tox21)
# Values without a mark were called inactive. Entries that show only a call come without a potency. The source made the active and inactive calls. Calls follow the shape of the dose curve; as a rule, active = well fitted activation curve with a large enough effect in the repeat runs; inconclusive = weak or mixed curves; inactive = flat fitted curve, though single readings scatter.
# Assay: A CellTox Green Cytotoxicity Assay to monitor cytotoxicity in HepG2 cells - 0 hour (AID 1224882); also: nearly all actives have a fitted effect of over 35% in size
# Conditions: CellTox Green fluorescence; series mostly up to 76.8 µM
# Text: National Center for Advancing Translational Sciences [NCATS]
# NIH Chemical Genomics Center [NCGC]
# U.S. Environmental Protection Agency [EPA]
# National Institutes of Environmental Health Sciences [NIEHS]
# National Toxicology Program [NTP]
# Cell-based models are critical for drug discovery. Determining the natural cytotoxic effects resulting from test compounds is an essential research activity. A CellTox Green Cytotoxicity Assay to monitor cytotoxicity in real time of continues cell culture during 40 hours of the compound treatment was used to screen Tox21 10K library compounds in HepG2 cells. CellTox Green Cytotoxicity Assay is a nonlytic, homogeneous, biofluorescent method to measure cytotoxicity in cell culture after experimental manipulation. The assay system uses a proprietary asymmetric cyanine dye that is excluded from viable cells but preferentially stains the dead cell's DNA. […] Viable cells produce no appreciable increases in fluorescence. Therefore, the fluorescence signal produced by the binding interaction with dead cell DNA is proportional to cytotoxicity.
# The mixture of HepG2 cell suspension and reagents were dispensed at 600cells/6 ul/well in 1536-well tissue culture treated black solid bottom plates using a Multidrop dispenser. After the assay plates were incubated at a 37 C/5% CO2 incubator for 5 hours, 23 nL of compounds dissolved in DMSO, positive and negative controls was transferred to the assay plate by a pintool work station. The plates were incubated at 37 C for 40 hours. The fluorescence intensity were measured at 0h, 8h, 16h, 24h, 32h and 40h time points using ViewLux plate reader during compound treatment.
SMILES,Potency,cytotoxicity
O=C1NC2CCCCN2C12CCN(CCCN1c3ccccc3CCc3ccc(Cl)cc31)CC2 (stereo not given),inactive,
COC(=O)NCCC[Si](OC)(OC)OC,inactive,
CCN(CC)CCOc1ccc(C(O)(Cc2ccc(Cl)cc2)c2ccc(C)cc2)cc1 (stereo not given),inactive,
ClC/C=C\CCl,inactive,
CNCC[C@H](Oc1cccc2ccccc12)c1cccs1,inactive,
CCOCOCC,inactive,
CSc1c(Cl)c(Cl)c(Cl)c(Cl)c1Cl,inactive,
CC(C)(C)c1n[nH]c(=O)n(N)c1=O,inactive,
Clc1ccccc1CN1CCc2sccc2C1,inactive,
CCOB(OCC)OCC,inactive,
CC(C)=C1CC[C@@H](C)CC1=O,inactive,
CC(C)c1ccc(O)c(C(C)C)c1,inactive,
CCCN(CCc1cccs1)[C@H]1CCc2c(O)cccc2C1,inactive,
Cc1ccc2ccc3cccc4ccc1c2c34,inactive,
Nc1cc(Cl)c([N+](=O)[O-])cc1O,inactive,
O=S(=O)(O)CCCN1CCOCC1,inactive,
CC(C)c1ccccc1N,inactive,
CC(C)(C)c1cc(/C=C2\SC(=N)NC2=O)cc(C(C)(C)C)c1O,inactive,
O=C1C=CC(=O)N1c1ccccc1,inactive,
CCC(=O)CC(C)CC (stereo not given),,11.3% [at 0.29 µM]

SMILES,Potency,cytotoxicity
CCN(CC)CCNc1ccc(CO)c2sc3ccccc3c(=O)c12,inactive,
CN1CN(C)CN(C)C1,inactive,
O=C(Oc1ccccc1)c1cccc(C(=O)Oc2ccccc2)c1,inactive,
NC1(c2ccc(-c3nc4ccn5c(=O)[nH]nc5c4cc3-c3ccccc3)cc2)CCC1,inactive,
CCCCN(CCCC)CCC(O)c1cc2c(Cl)cc(Cl)cc2c2cc(C(F)(F)F)ccc12 (stereo not given),inactive,
CO[Si](CCC1CCC2OC2C1)(OC)OC (stereo not given),inactive,
C[C@@H]1CC[C@H]2C(C)(C)[C@H]3C[C@@]12CC[C@@]3(C)O,inactive,
CC(C)(C)CC(C)(C)c1ccccc1O,inactive,
CCCCC(CC)COC(=O)c1ccc(O)cc1 (stereo not given),inactive,
CC1(C)C(=O)N(CO)C(=O)N1CO,inactive,
O=C1Nc2ccc(Cl)cc2[C@@](C#CC2CC2)(C(F)(F)F)O1,inactive,
O=Cc1ccc(F)cc1,inactive,
OCCN1CN(CCO)CN(CCO)C1,inactive,
CC1CNCC(C)O1 (stereo not given),inactive,
CC(C)C(=O)OCc1ccccc1,inactive,
Nc1ncnc2c1ncn2[C@@H]1O[C@H](COP(=O)(O)O)[C@@H](O)[C@H]1O,inactive,
Cc1cccc(C)n1,inactive,
CCN(CC)CCCN(c1ccccc1)C1Cc2ccccc2C1,inactive,
CC1CCCCN1CCCOC(=O)c1ccc(OC2CCCCC2)cc1 (stereo not given),inactive,
C/C=C/c1ccc(OC)c(OC)c1,inactive,
